# Assay results published in PubChem BioAssay (NCATS).
# Records with an inconclusive call do not appear. A call without a number means that no potency is given here. Unmarked numbers belong to inactive results. Active and inactive are the calls of the source. Calls follow the shape of the dose curve; as a rule, active = well fitted curve in the direction sought with a large enough effect; inconclusive = small, poorly fitted or top-dose-only effect, or another doubt; inactive = no such curve, though single readings can be large; an effect the other way counts as inactive or inconclusive.
# Key:
# C33A = test: Primary qHTS to identify gynecologic anti-cancer compounds using libraries of approved drugs and bioactive compounds (AID 1345084); settings: Gynecologic cancer cell panel viability, ATPlite luminescence, 48 h; series mostly up to 57.5 µM; also: nearly all actives have a fitted effect of over 55% in size
# Method in brief: (§1)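 Cells, 1,000 per well, were allowed to settle for 16 h at 37 C before compound addition. Five concentrations were tested for 48 h, and viability was read by ATPlite luminescence after 15 min at room temperature.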
# CAOV3 = test: as above; settings: Gynecologic cancer cell panel viability, ATPlite luminescence, 48 h; series mostly up to 57.5 µM
# Method in brief: as §1
# CASKI = test: as above; settings: Gynecologic cancer cell panel viability, ATPlite luminescence, 48 h; series mostly up to 57.5 µM
# Method in brief: as §1
# Es-2 = test: as above; settings: Gynecologic cancer cell panel viability, ATPlite luminescence, 48 h; series mostly up to 57.5 µM
# Method in brief: as §1
# HeLa = test: as above; settings: Gynecologic cancer cell panel viability, ATPlite luminescence, 48 h; series mostly up to 57.5 µM
# Method in brief: as §1
# JEG-3 = test: as above; settings: Gynecologic cancer cell panel viability, ATPlite luminescence, 48 h; series mostly up to 57.5 µM
# Method in brief: as §1
# OV90 = test: as above; settings: Gynecologic cancer cell panel viability, ATPlite luminescence, 48 h; series mostly up to 57.5 µM
# Method in brief: as §1
# PA-1 = test: as above; settings: Gynecologic cancer cell panel viability, ATPlite luminescence, 48 h; series mostly up to 57.5 µM
# Method in brief: as §1
# SKOV3 = test: as above; settings: Gynecologic cancer cell panel viability, ATPlite luminescence, 48 h; series mostly up to 57.5 µM
# Method in brief: as §1
# Tov-21-G = test: as above; settings: Gynecologic cancer cell panel viability, ATPlite luminescence, 48 h; series mostly up to 57.5 µM
# Method in brief: as §1
# Tov112D = test: as above; settings: Gynecologic cancer cell panel viability, ATPlite luminescence, 48 h; series mostly up to 57.5 µM
# Method in brief: as §1
# Hek293T = test: as above; settings: Gynecologic cancer cell panel viability, ATPlite luminescence, 48 h, control line for the selectivity index; series mostly up to 57.5 µM
# Method in brief: as §1
# [1] = qHTS assay to identify inhibitors of the type 1 interferon - major histocompatibility complex class I in skeletal muscle: Counter screen cell viability and HiBit confirmation (AID 1347412); settings: iHSKM muscle cells + IFN-b, HiBiT or CellTiter-Glo, 24 h; also: nearly all actives have a fitted effect of over 60% in size
# Method in brief: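 Human myoblast knock-in line, 4.0 ng/ml IFN-beta stimulation, 24 h compound treatment. Endpoints: HiBiT lytic luminescence (HLA-B level) and CellTiter Glo (ATP). Dosing 12 concentrations, 3-fold steps, 46 uM highest final.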
# Potency is read from the fitted curve at half-maximal effect.
structure (smiles),measurement,setting,value
COc1cc(O)cc(C)c1C(=O)O[C@H]1[C@@H](OC(C)=O)[C@H](n2ccc(=O)[nH]c2=O)O[C@@H]1CO,Potency,C33A,inactive
same,Potency,CAOV3,inactive
same,Potency,CASKI,inactive
same,Potency,Es-2,inactive
same,Potency,HeLa,inactive
same,Potency,JEG-3,inactive
same,Potency,OV90,inactive
same,Potency,PA-1,inactive
same,Potency,SKOV3,inactive
same,Potency,Tov-21-G,inactive
same,Potency,Tov112D,inactive
O=C(O)c1ccccc1NCCc1ccccc1,Potency,C33A,inactive
same,Potency,CAOV3,inactive
same,Potency,CASKI,inactive
same,Potency,Es-2,inactive
same,Potency,HeLa,inactive
same,Potency,Hek293T,inactive
same,Potency,JEG-3,inactive
same,Potency,PA-1,inactive
same,Potency,SKOV3,inactive
same,Potency,Tov-21-G,inactive
same,Potency,Tov112D,inactive
O=C(C(c1ccccc1)c1ccccc1)N1CCN(CC(O)COc2cccc3ncccc23)CC1 (stereo not given),Potency,C33A,inactive
same,Potency,CAOV3,inactive
same,Potency,CASKI,inactive
same,Potency,Es-2,inactive
same,Potency,HeLa,inactive
same,Potency,Hek293T,inactive
same,Potency,JEG-3,inactive
same,Potency,PA-1,inactive
same,Potency,SKOV3,inactive
same,Potency,Tov-21-G,inactive
same,Potency,Tov112D,inactive
Cc1cc(N2CCN([C@@H]3CN[C@H](C(=O)N4CCSC4)C3)CC2)n(-c2ccccc2)n1,Potency,C33A,inactive
same,Potency,CAOV3,inactive
same,Potency,CASKI,inactive
same,Potency,Es-2,inactive
same,Potency,HeLa,inactive
same,Potency,Hek293T,inactive
same,Potency,OV90,inactive
same,Potency,Tov-21-G,inactive
same,Potency,Tov112D,inactive
Nc1ccccc1N,Potency,C33A,10 µM (active)
same,Potency,CAOV3,5.62 µM (active)
same,Potency,CASKI,7.94 µM (active)
same,Potency,Es-2,11.2 µM (active)
same,Potency,HeLa,12.6 µM (active)
same,Potency,Hek293T,7.94 µM (active)
same,Potency,OV90,10 µM (active)
same,Potency,PA-1,14.1 µM (active)
same,Potency,SKOV3,12.6 µM (active)
same,Potency,Tov-21-G,12.6 µM (active)
CCOc1cc(C(=O)N2CCC(N3CCN(C)CC3)CC2)ccc1Nc1ncc2c(n1)N(C1CCCC1)c1ccccc1C(=O)N2C,Potency,C33A,inactive
same,Potency,CAOV3,31.6 µM (active)
same,Potency,CASKI,inactive
same,Potency,Es-2,inactive
same,Potency,HeLa,inactive
same,Potency,Hek293T,inactive
same,Potency,OV90,inactive
same,Potency,SKOV3,35.5 µM (active)
same,Potency,Tov112D,inactive
same,Potency,[1]; HiBiT,12.5 µM (active)
same,"activity change, negative = inhibition","[1]; Viability, at 45.9 µM (top of the series)",-25.1%
C=C(CCC1=C(C)[C@H]2[C@H](CC3[C@@H]4CC=C5C[C@@H](O)C[C@@H](O)[C@]5(C)C4[C@H](O)C[C@@]32C)O1)CO[C@@H]1O[C@H](CO)[C@@H](O)[C@H](O)[C@H]1O (stereo not given in full),Potency,C33A,1.26 µM (active)
same,Potency,CAOV3,3.55 µM (active)
same,Potency,CASKI,3.16 µM (active)
same,Potency,Es-2,3.16 µM (active)
same,Potency,HeLa,3.16 µM (active)
same,Potency,Hek293T,3.16 µM (active)
same,Potency,PA-1,3.16 µM (active)
same,Potency,SKOV3,2.82 µM (active)
same,Potency,Tov-21-G,2.51 µM (active)
same,Potency,Tov112D,1.12 µM (active)
COc1c(/C=C/C(C)(C)O)ccc2c1C(=O)OCc1cc(C)cc(O)c1O2,Potency,C33A,inactive
same,Potency,CAOV3,inactive
same,Potency,CASKI,inactive
same,Potency,Es-2,inactive
same,Potency,HeLa,inactive
same,Potency,JEG-3,inactive
same,Potency,OV90,inactive
same,Potency,PA-1,inactive
same,Potency,Tov-21-G,inactive
same,Potency,Tov112D,inactive
O=C(c1cc2c(cc1F)OC(c1ccc(F)cc1)(c1ccc(Cl)cc1Cl)O2)N1CCOCC1 (stereo not given),Potency,C33A,inactive
same,Potency,CAOV3,inactive
same,Potency,CASKI,inactive
same,Potency,Es-2,inactive
same,Potency,HeLa,inactive
same,Potency,Hek293T,inactive
same,Potency,JEG-3,inactive
same,Potency,PA-1,inactive
same,Potency,Tov-21-G,inactive
same,Potency,Tov112D,inactive
O=C(O)c1ccc(CN2CCC(CN[C@@H]3C[C@H]3c3ccccc3)CC2)cc1,Potency,C33A,inactive
same,Potency,CAOV3,inactive
same,Potency,CASKI,inactive
same,Potency,Es-2,inactive
same,Potency,HeLa,inactive
same,Potency,Hek293T,inactive
same,Potency,OV90,inactive
same,Potency,PA-1,inactive
same,Potency,Tov-21-G,inactive
same,Potency,Tov112D,inactive
CC1(C)CC2C(C1)C(C)(O)C13CC1(COC3=O)C2O (stereo not given),Potency,C33A,inactive
same,Potency,CAOV3,inactive
same,Potency,CASKI,inactive
same,Potency,Es-2,inactive
same,Potency,HeLa,inactive
same,Potency,Hek293T,inactive
same,Potency,OV90,inactive
same,Potency,PA-1,inactive
same,Potency,SKOV3,inactive
same,Potency,Tov-21-G,inactive
same,Potency,Tov112D,inactive
NC(=O)c1cccc(-c2cc(OC(=O)NC3CCCCC3)ccc2O)c1,Potency,C33A,inactive
same,Potency,CAOV3,inactive
same,Potency,CASKI,inactive
same,Potency,Es-2,inactive
same,Potency,HeLa,inactive
same,Potency,JEG-3,inactive
same,Potency,OV90,inactive
same,Potency,PA-1,inactive
same,Potency,SKOV3,inactive
CCC(C(=O)O)c1ccc(N2Cc3ccccc3C2=O)cc1 (stereo not given),Potency,C33A,inactive
same,Potency,CAOV3,inactive
same,Potency,CASKI,inactive
same,Potency,Es-2,inactive
same,Potency,HeLa,inactive
same,Potency,Hek293T,inactive
same,Potency,JEG-3,inactive
same,Potency,PA-1,inactive
same,Potency,SKOV3,inactive
same,Potency,Tov-21-G,inactive
same,Potency,Tov112D,inactive
COC(=O)c1ccnc(-c2cc(C(=O)NCCc3ccccc3)ccn2)c1,Potency,C33A,inactive
same,Potency,CAOV3,inactive
same,Potency,CASKI,inactive
same,Potency,Es-2,inactive
same,Potency,HeLa,inactive
same,Potency,Hek293T,inactive
same,Potency,OV90,inactive
same,Potency,PA-1,inactive
same,Potency,SKOV3,inactive
same,Potency,Tov-21-G,inactive
same,Potency,Tov112D,inactive
CO[C@H]1C[C@@H]2CC[C@@H](C)[C@@](O)(O2)C(=O)C(=O)N2CCCC[C@H]2C(=O)O[C@H]([C@H](C)C[C@@H]2CC[C@H](n3cnnn3)[C@H](OC)C2)CC(=O)[C@H](C)/C=C(\C)[C@@H](O)[C@@H](OC)C(=O)[C@H](C)C[C@H](C)/C=C/C=C/C=C/1C,Potency,C33A,inactive
same,Potency,CAOV3,inactive
same,Potency,CASKI,inactive
same,Potency,Es-2,inactive
same,Potency,HeLa,inactive
same,Potency,JEG-3,inactive
same,Potency,OV90,inactive
same,Potency,PA-1,inactive
same,Potency,SKOV3,inactive
same,Potency,Tov112D,inactive
CC(=O)O[C@@H]1[C@H](O)[C@@H](O[C@@H]2O[C@@H](C)[C@H](O[C@@H]3OC[C@@H](O)[C@H](O[C@@H]4OC[C@@H](O)[C@H](O)[C@H]4O)[C@H]3O)[C@@H](O[C@@H]3O[C@H](CO)[C@@H](O)[C@H](O)[C@H]3O)[C@H]2O)[C@H](OC(=O)[C@]23CCC(C)(C)C[C@H]2C2=CCC4[C@@]5(C)CC[C@H](O[C@@H]6O[C@H](C(=O)O)[C@@H](O)[C@H](O[C@@H]7OC[C@@H](O)[C@H](O)[C@H]7O)[C@H]6O[C@@H]6O[C@H](CO)[C@H](O)[C@H](O)[C@H]6O)[C@@](C)(C=O)C5CC[C@@]4(C)[C@]2(C)CC3)O[C@@H]1C (stereo not given in full),"activity change, negative = cytotoxicity",C33A,0.359% [at 6.55 µM]
same,"activity change, negative = cytotoxicity",CAOV3,19.4% [at 6.55 µM]
same,"activity change, negative = cytotoxicity",CASKI,-13.6% [at 6.55 µM]
same,"activity change, negative = cytotoxicity",Es-2,-2.98% [at 6.55 µM]
same,"activity change, negative = cytotoxicity",HeLa,2.25% [at 6.55 µM]
same,"activity change, negative = cytotoxicity",Hek293T,-2.1% [at 6.55 µM]
same,"activity change, negative = cytotoxicity",JEG-3,-8.94% [at 6.55 µM]
same,"activity change, negative = cytotoxicity",PA-1,-3.62% [at 6.55 µM]
same,"activity change, negative = cytotoxicity",Tov-21-G,-5.86% [at 6.55 µM]
same,"activity change, negative = cytotoxicity",Tov112D,7.57% [at 6.55 µM]
COc1ccc(Oc2cc(C)c(-c3csc(NC(=O)c4ccncc4)n3)c(C)c2)cc1,Potency,C33A,inactive
same,Potency,CAOV3,inactive
same,Potency,CASKI,0.891 µM (active)
same,Potency,SKOV3,1 µM (active)
same,Potency,Tov112D,inactive
